Our source for the IFI values is ChEMBL document CHEMBL1157539, “Thousands of chemical starting points for antimalarial lead identification” (Nature, 2010).

In all, about 13,000 compounds were measured (“IFI”: median about 4, highest 2% from about 17 on). The entries come from a sample that favours the highest values as a whole.

This experiment can be described thus: GSK_TCMDC: Inhibition Frequency Index (IFI). The number of non-kinase HTS assays where a compound showed > 50 % inhibition, expressed as a percentage of the number of such assays in which the compound was tested. In kind it is functional.
`CCN(CC)Cc1cccc(-c2cc3c(-c4ccc(C(=O)O)c(C(C)C)c4)ccnc3[nH]2)c1OC` had an IFI of 0%.
Regarding `COc1cc(NCCCNCc2cn(Cc3cc(Br)cc(Br)c3)c3ccccc23)nc2ccccc12`, the IFI came to 17.4%.
In the case of `c1ccc2c(NCCCCCCNc3ccnc4ccccc34)ccnc2c1`, the IFI came to 4.55%.
For the compound `O=C(NC1CCN(Cc2cccc(C(F)(F)F)c2)CC1)c1ccc(-c2cccc(C(F)(F)F)c2)s1`, the IFI worked out at 12.7%.
The compound `CCCCc1ccc(S(=O)(=O)Nc2ccc3c(c2)CCN(Cc2c[nH]c4cnccc24)CC3)cc1` displayed an IFI of 19.4%.
`Cc1cnc(C(=O)Nc2ccc3c(c2)CCCN(Cc2c[nH]c4cnccc24)C3)cn1`: the IFI came to 0%.
Turning to `COc1c(CNCCCCCCNCc2c(OC)c(OC)c3ccccc3c2OC)c(OC)c2ccccc2c1OC`, the IFI was found to be 21.3%.
`C#Cc1cccc(NC(=O)[C@H](CC2CCCCC2)Nc2ccc(C#N)c3ccccc23)c1` returned an IFI of 3.77%.
Turning to `Cc1ccccc1C1CCN(C2CCC(NC(=O)c3cc(-c4ccc(Cl)cc4)cs3)CC2)CC1` (configuration not stated), the IFI stood at 22.4%.
For the compound `Cc1cccc2nc(-c3ccc(-c4cccc(CNCc5ccccc5)c4)s3)[nH]c12`, the IFI was 4.81%.
Take `Nc1nc(N)c2cc(NC(=O)c3ccc(Cl)c(Cl)c3)ccc2n1`: the IFI was 15.9%.
The compound `Cc1cccc2nc(-c3ccc(-c4ccc(NC(=O)Nc5ccc(Cl)cc5)cc4)cc3)[nH]c12` yielded an IFI of 4%.
The figure for `CCn1c(-c2nonc2N)nc2c(-c3cccc(NC(=O)Nc4ccc(Cl)cc4)c3)ncc(OCCCN)c21` is 19.3%; for `Nc1cc(/C=C/c2ccc([N+](=O)[O-])o2)nc2ccccc12` it is 16.7%; for `NC1=NC2(CCCCC2)N(OCCCCCCN2C(=O)c3ccccc3C2=O)C(N)=N1` it is 1.43%.
`N=C(NCCCCCCCCNC(=N)Nc1ccc(Cl)cc1)Nc1ccc(Cl)cc1` came in with an IFI of 3.65%.
With `COc1ccccc1CNc1ccnc(N2CC(Oc3ccc(F)cc3)C2)n1`, the IFI was 4%.
For `CCC(=O)Nc1ccc(Nc2nc(C)cc(N3CCCC3)n2)cc1`, the IFI is 7.84%.
On to `Cc1[nH]c(C)c(-c2ccc(OCCCc3ccccn3)cc2)c(=O)c1Br`, for which the IFI came out at 0%.
Turning to `Fc1ccc2[nH]c(-c3cccc(-c4ccc(CNCCc5ccncc5)cc4)c3)nc2c1`, the IFI was determined as 9.71%.
Regarding `Cc1ccc(NC(=N)Nc2ncccc2OCc2c(F)cccc2Cl)cc1`, the IFI turned out to be 22%.
As for `CCCCc1ccc2ncc(C(=O)OCC)c(O)c2c1`, the IFI stood at 0.78%.
On to `CC1(C)N=C(N)N=C(N)C1c1ccc(Cl)c(Cl)c1` (configuration not stated), for which the IFI is 1.43%.
On to `Nc1c2ccccc2nc2cc([N+](=O)[O-])ccc12`, for which the IFI was 6.92%.
In turn, `COc1ccccc1CCN(C)CCN1CCC(NC(=O)c2ccc(-c3ccc(C(F)(F)F)cc3)cc2)CC1` displayed an IFI of 6.19%.
As for `CCOc1cc(N)c2nc3ccc([N+](=O)[O-])cc3cc2c1`, the IFI came out at 6.47%.
`CC(C)C(C(=O)Nc1ccc2c(c1)OCO2)c1ccc(Cl)cc1` (configuration not stated) returned an IFI of 9.18%.
`COc1ccc2c(OC)cccc2c1CNCCCCCCNCc1c(OC)ccc2c(OC)cccc12`: the IFI was found to be 13.7%.
On to `Cc1cccc(CNc2nc(C)cc(N[C@@H](Cc3ccccc3)C(=O)NCc3cccc(F)c3)n2)c1`, for which the IFI came to 19.1%.
Regarding `Cc1cc(=NN=Cc2ccc(F)cc2)c2cc(F)ccc2[nH]1`, the IFI came out at 2.86%.
In turn, `COc1ccc(NS(=O)(=O)c2ccc(C(=O)Nc3ccc(C(F)(F)F)cc3)cc2)cc1N1CCN(CC2CC2)CC1` showed an IFI of 2.1%.
`O=C(Nc1ccc(CCNCc2ccccc2)cc1)Nc1ccc(OC(F)(F)F)cc1` came in with an IFI of 0.72%.
Compound `Nc1nc(N)c2c3c(ccc2n1)NCCC3` displayed an IFI of 2.48%.
`CCNC(C)(C)CN(Cc1ccc(-c2ccc(C(F)(F)F)cc2)cc1)C(=O)Cn1c(CCc2cccc(F)c2F)nc(=O)c2ccccc21` gave an IFI of 6.94%.
On to `Cc1cc(N2CCCC2)nc(Nc2ccc(NC(=O)Cc3ccccc3)cc2)n1`, for which the IFI was determined as 15.4%.
`O=C(NCCc1ccccc1)N(Cc1ccc(-c2cccc(CN3CCNCC3)c2)cc1)C1CCN(Cc2ccccc2)CC1` gave an IFI of 6.67%.
Take `CC(C)COc1ccc2ccccc2c1CNCCCCCCNCc1c(OCC(C)C)ccc2ccccc12`: the IFI came to 22.9%.
The figure for `Cc1cc(-c2cccc(CNCc3ccc(F)cc3)c2)ccc1S(=O)(=O)NCCN1CCCC1` is 12.9%; for `CC(C)NCC(=O)Nc1cccc(C(=O)Nc2cccc(C(F)(F)F)c2)c1` it is 2.04%; for `N=C1N=C(N)NC2(CCCCC2)N1OCCOc1ccc(Cc2ccccc2)cc1` it is 27.6%.
Regarding `CC(C)Oc1cc2c(cc1NS(=O)(=O)c1ccc(-c3ccc(Cl)cc3)cc1)CCN(C)CC2`, the IFI came out at 12.4%.
In turn, `O=[N+]([O-])c1ccc(/C=N/O)nc1` yielded an IFI of 23.4%.
For `COc1ccc(CCNc2nc(NCc3ccccc3)c3cc(OC)c(OC)cc3n2)cc1OC`, the IFI was determined as 5.84%.
`COc1ccc(CCNC(C)Cc2ccc(C(=O)Nc3ccc(CC(C)NCCc4cccc(Cl)c4)cc3)cc2)cc1` (configuration not stated) registered an IFI of 9.86%.
Turning to `CCOc1ccccc1N1CCN(CCCNC(=O)/C(=C/C=C/c2cc3cc(Cl)c(Cl)cc3[nH]2)OC)CC1`, the IFI came out at 10.8%.
Next, `O=C(/C=C/c1ccc(C(F)(F)F)cc1)NCCCCCN1CCCN(C(=O)Nc2ccc(Cl)c(Cl)c2)CC1`: 20.4%; `CCCc1cccc(OC)c1OCCCON1C(N)=NC(N)=NC1(C)C`: 4.51%; `Clc1ccc(Cl)c2[nH]c(CNCCCNc3nc4ccccc4[nH]3)cc12`: 4.38%.
The compound `Cc1nc(C)c(-c2ccc(Oc3ccc(Cl)cc3Cl)cc2)c(O)c1Br` had an IFI of 1.52%.
`Nc1nc(N)c2c(ccc3c2ccn3Cc2ccc(Cl)cc2)n1` had an IFI of 13.2%.
As to `Oc1ccc(CCCNc2nc(NCc3ccccc3-c3ccccc3)nc(N3CCNCC3)n2)cc1`, the IFI worked out at 14.9%.
As for `CC(C)(C)OC(=O)Nc1cccc(-c2csc(NC(=N)N)n2)c1`, the IFI is 4.08%.
In turn, `COC(=O)c1ccc(-c2ccc(-c3cccnc3)cc2C)cc1` displayed an IFI of 21.7%.
`Cc1nc(C)c(-c2ccc(C(F)(F)F)cc2)c(O)c1Br` yielded an IFI of 0%.
`O=[N+]([O-])c1cccc(C(Nc2ccccn2)c2ccc3cccnc3c2O)c1` (configuration not stated) had an IFI of 8.74%.
As to `COc1ccc(CNC(=O)c2cnc3c(O)cccc3c2Nc2cccc(NC(=O)c3ccc(F)cc3)c2)cc1`, the IFI came to 6.98%.
Consider `CCOc1ccc2nc3cc([N+](=O)[O-])ccc3c(N)c2c1`, for which the IFI was determined as 6.34%.
The figure for `OCC1CCN(Cc2cccc(-c3ccc(-c4nc5cc(C(F)(F)F)ccc5[nH]4)s3)c2)CC1` is 2%; for `O=C(Nc1ccc(Cl)cc1)Nc1ccc2nonc2c1` it is 12.8%; for `COc1cc(CN/C(=N/c2ccc(-c3ccccc3)cc2)Nc2ccc(C#N)cc2O)cc(OC)c1` it is 1.46%.
Consider `COC(=O)c1cccc(CNCc2ccc(-c3ccc(-c4nc5cccc(C)c5[nH]4)s3)cc2)c1`, for which the IFI is 7.55%.
`COc1ccc2c(=NN=Cc3ccc(OC)c4ccccc34)cc(C)[nH]c2c1`: the IFI amounted to 2.14%.
For the compound `Fc1ccc(NC(S)=NN=Cc2ccccn2)cc1`, the IFI worked out at 7.48%.
In the case of `N=C(NCCCCC1CCCCC1)c1cccc(C(=N)NCCCCC2CCCCC2)n1`, the IFI was 19.9%.
Turning to `CCN(CC)CCCC(C)Nc1ccnc2ccc(OC)cc12` (configuration not stated), the IFI worked out at 0.73%.
`Cc1ccc2c(=NN=Cc3cccc(F)c3)cc(C)[nH]c2c1`: the IFI came to 5.15%.
Compound `CCC(C)c1ccc(Nc2nc(C)cc(N(CC)CCCN3CCCCC3)n2)cc1` (configuration not stated) displayed an IFI of 19.5%.
`NC(=O)CCC(NC(=O)CNC(=O)Nc1cccc(C(F)(F)F)c1)C(=O)O` (configuration not stated) yielded an IFI of 19.9%.
On to `CN(C)CCN(Cc1ccc(-c2ccc(CNCCc3ccccc3)cc2)nc1)C(=O)CCC1CCCC1`, for which the IFI came to 8.33%.
Compound `CCCCN(CCCC)/C(=N/C(=N)NCc1ccc(Cl)c(Cl)c1)NCCCCCCN/C(=N\C(=N)NCc1ccc(Cl)c(Cl)c1)N(CCCC)CCCC` showed an IFI of 22.9%.
`Cc1cc(N[C@@H](Cc2ccccc2)C(=O)NC2CCCC2)nc(NCC2CCCCC2)n1`: the IFI amounted to 26.2%.
The compound `Cc1cc(=O)c(-c2ccc(Oc3cccc(OC(F)(F)F)c3)cc2)c(C)[nH]1` yielded an IFI of 3.76%.
In turn, `Fc1ccc2c(NN=Cc3ccc(Cl)cc3)ccnc2c1` gave an IFI of 0.74%.
The figure for `Cc1nc2ccc(-c3ccc(OC(F)(F)F)cc3)cc2c(O)c1C#N` is 1.82%.
Next, `Cc1cc(N[C@@H](Cc2ccccc2)C(=O)NCCOc2ccccc2)nc(NCCc2cccs2)n1`: 11.6%.
Next, `CN(C)c1ccc(CN2CCC(NC(=O)c3ccc(-c4cccc(Cl)c4)s3)CC2)cc1`: 17.9%; `Cc1cc(=O)[nH]c(-n2nc(C)cc2NC(=O)CC(c2ccccc2)c2ccccc2)n1`: 10.4%; `CC(=O)c1ccc(NC(=O)Nc2ccc3nccc(N4CCN(C)CC4)c3c2)cc1`: 0%.
`CN1CCN(c2nc(NCCc3ccc(O)cc3)nc(NCc3ccccc3-c3ccc(C(F)(F)F)cc3)n2)CC1` registered an IFI of 11.8%.
`CC(=O)c1ccc2nc[nH]c(=O)c2c1` gave an IFI of 26.1%.
Turning to `CCCCOc1ccc(-c2nc3ccccc3[nH]2)cc1`, the IFI is 2.14%.
With `CCN1CCC(N(Cc2ccc(-c3ccc(C(F)(F)F)cc3)cc2)C(=O)Cn2nc(C)c(=O)cc2SCc2ccc(F)cc2)CC1`, the IFI was determined as 19.6%.
In turn, `Fc1ccc2[nH]c3c(NCCCN4CCOCC4)ncnc3c2c1` returned an IFI of 0%.
With `Cc1cccc(NC(=O)NCc2ccccc2)n1`, the IFI worked out at 0.78%.
`COc1cccc(NC(=O)Nc2ccc(Nc3nc(C)cc(N4CCCC4)n3)cc2)c1`: the IFI came out at 17.3%.
The compound `COc1ccc(-c2nc3cccnc3n2CC(=O)Nc2c(C)cc(C)cc2C)c(OC)c1` returned an IFI of 5.56%.
Turning to `CCCc1cc(OCCCOc2ccccc2)ccc1OCCCON1C(=N)N=C(N)NC1(C)C`, the IFI is 21.1%.
For `COc1ccc2c(CNCCCCCCNCc3c(OC)ccc4cc(OC)ccc34)c(OC)ccc2c1`, the IFI was 7.38%.
Next, `O=S(=O)(NCCN1CCCC1)c1ccc(-c2cccc(CNCc3ccsc3)c2)s1`: 6.9%.
The figure for `COc1cc(NCCCNC(=O)c2ccc(Cl)c(Cl)c2)nc2ccccc12` is 12.5%; for `Oc1ccc(CCNc2nc(NCCCOc3ccccc3-c3ccc(F)cc3)nc(N3CCNCC3)n2)cc1` it is 13.8%.
Regarding `Cc1ccc2[nH]c(-c3ccccc3)cc(=NN=Cc3cccnc3)c2c1`, the IFI was 1.52%.
